The source of these data is PubChem BioAssay (NCI).

This is part of a sample that, as a whole, favours compounds with a hit. Of some 79,000 tested, about 15% had one in any assay. A number with no mark means an inactive call. Active and inactive are the calls of the source. Rule as the data show it: active = growth inhibition above about 70%; inactive = the rest.

A short description of experiment [1]: NCI Yeast Anticancer Drug Screen. Data for the rad50 strain (AID 155).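 Also: 0% = growth of vehicle-only cultures of the same strain.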 Conditions: S. cerevisiae rad50 strain growth inhibition; at 50.0 µM; stronger effect = higher value. In outline:
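Readout: growth inhibition relative to vehicle-treated cultures. Compound exposure was carried out in a genetically defined yeast strain deficient in DNA damage repair.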

Experiment [2] is described as follows: NCI Yeast Anticancer Drug Screen. Data for the mec2-1 strain (AID 157). Conditions: S. cerevisiae mec2-1 strain, at 50.0 µM, stronger effect = higher value. In outline: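 Strain: mec2-1 (DNA repair/cell cycle alteration). Compound exposure, then growth measured; inhibition expressed relative to vehicle.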
Experiment [3] is described as follows: NCI Yeast Anticancer Drug Screen. Data for the sgs1 mgt1 strain (AID 161).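 Also: 0% = growth of cultures given vehicle only.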 The settings on record: S. cerevisiae sgs1 mgt1 strain, at 50.0 µM, stronger effect = higher value. In outline:
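Inhibition of yeast growth, normalised to vehicle-treated controls, is reported for a strain bearing genetic alterations in DNA damage repair.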

Experiment [4] is described as follows: NCI Yeast Anticancer Drug Screen. Data for the cln2 rad14 strain (AID 165).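 Also: 0% = growth equal to vehicle treated cultures.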 Conditions: S. cerevisiae cln2 rad14 strain, at 50.0 µM, stronger effect = higher value. In outline: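 Compounds are applied to the cln2 rad14 yeast strain, and growth is then compared with that of vehicle-treated cultures to give inhibition.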
Experiment [5] in a line: NCI Yeast Anticancer Drug Screen. Data for the bub3 strain (AID 167). The settings on record: S. cerevisiae bub3 mutant strain, at 50.0 µM, stronger effect = higher value. In outline:
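Readout: yeast growth inhibition, expressed relative to vehicle-only wells. The test organism is a mutant strain from a panel with lesions in DNA repair or checkpoint genes.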

Experiment [6] is described as follows: NCI Yeast Anticancer Drug Screen. Data for the mlh1 rad18 strain (AID 175). The settings on record: S. cerevisiae mlh1 rad18 strain growth inhibition; at 50.0 µM; stronger effect = higher value. In outline: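 Read-out is yeast growth inhibition, calculated against vehicle-only controls. The compound was applied to a strain engineered with DNA damage repair alterations.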

For `NC(=O)C(C1=CCCCC1)c1ccccc1` (stereo not given), the growth inhibition in experiment [1] was 3.25%; in experiment [2], -1.3%; in experiment [3], 2.1%; in experiment [4] it was 3.15%; in experiment [5], 1.95%; in experiment [6], 0.9%.

Consider `CC1OC(=O)/C(=C\N(C)C)C1=O` (stereo not given), for which the growth inhibition in experiment [1] is 1.25%; in experiment [2], 9%; in experiment [3], 13.2%; in experiment [4] it was 42.5%; in experiment [5], 7.75%; in experiment [6], 8.6%.

As to `O=C(NCc1ccccc1)/C(=C/c1ccc2c(c1)OCO2)NC(=O)c1ccccc1`, the growth inhibition is -42% in experiment [1]; -50.1% in experiment [2]; -28.5% in experiment [3]; -6.2% in experiment [4]; -15.2% in experiment [5]; -22.2% in experiment [6].

In the case of `CCC1SCC(C)(C)NC1=O` (stereo not given), the growth inhibition in experiment [1] is 4.9%; in experiment [2], 13.4%; in experiment [3] it was -3.85%; in experiment [4], -39.2%; in experiment [5], 28.8%; in experiment [6] it was 1.4%.

For `CCCCc1ccc(Nc2c(C(=O)OCC)cnc3cc4c(cc23)OCO4)cc1`, the growth inhibition was 4.6% in experiment [1]; -12.4% in experiment [2]; -15.2% in experiment [3]; 8.5% in experiment [4]; 3.95% in experiment [5]; -17.4% in experiment [6].

`CCCC/C(=N/O)c1ccccc1`: the growth inhibition in experiment [1] was 7.4%; in experiment [2] it was 0.7%; in experiment [3], -2.65%; in experiment [4] it was -9.1%; in experiment [5], -21.6%; in experiment [6] it was -6.95%.

On to `CNc1nc(C(F)(F)F)nc(Cl)c1N`, for which the growth inhibition in experiment [1] is 10%; in experiment [2], 2.5%; in experiment [3], 13.4%; in experiment [4] it was -7.95%; in experiment [5] it was 15.3%; in experiment [6] it was 7.4%.

For `NC(N)=Nc1nc2ccccc2[nH]1`, the growth inhibition is 15.9% in experiment [1]; -2.85% in experiment [2]; 19.4% in experiment [3]; -26.4% in experiment [4]; 11.7% in experiment [5]; 18.1% in experiment [6].

On to `CC(C)C(=O)Nc1ccccc1`, for which the growth inhibition in experiment [1] was 2.9%; in experiment [2], -11.9%; in experiment [3] it was 2.7%; in experiment [4] it was -25.6%; in experiment [5], -13.6%; in experiment [6], 15.6%.

Turning to `O=C1CCC23CC(C=CC=C12)n1c(=O)n(-c2ccccc2)c(=O)n13` (stereo not given), the growth inhibition in experiment [1] is 13.2%; in experiment [2], -1.55%; in experiment [3] it was 4.1%; in experiment [4], 21.1%; in experiment [5], -14.7%; in experiment [6], 16.7%.

As to `COC1=CC(=O)c2ccc3ccccc3c2C1=O`, the growth inhibition in experiment [1] was 86.7% (active); in experiment [2] it was 90.4% (active); in experiment [3], 89.4% (active); in experiment [4], 88.8% (active); in experiment [5], 88.8% (active); in experiment [6] it was 86.5% (active).

For the compound `CCN(CC)CCNC(=O)c1ccc(C)c(OCc2ccccc2)c1[N+](=O)[O-]`, the growth inhibition is -9.4% in experiment [1]; -9.25% in experiment [2]; 26.6% in experiment [3]; -26.8% in experiment [4]; 34.8% in experiment [5]; -19.6% in experiment [6].

Turning to `CC(CN(C)C)C(=O)C(=Cc1ccccc1)C(=O)C(C)CN(C)C` (stereo not given), the growth inhibition in experiment [1] was 40.1%; in experiment [2] it was 13.1%; in experiment [3], 16.9%; in experiment [4], 22.5%; in experiment [5], -2.5%; in experiment [6] it was 20%.

In the case of `O=C(O)CS(=O)(=O)c1nc2ccccc2[nH]1`, the growth inhibition in experiment [1] is -27.3%; in experiment [2], 20.6%; in experiment [3] it was -7.75%; in experiment [4] it was -57.6%; in experiment [5] it was 10.8%; in experiment [6], -14.8%.

Turning to `CCCCCC1SCC(=O)N1c1nncs1` (stereo not given), the growth inhibition is -1.7% in experiment [1]; -21.1% in experiment [2]; 14.3% in experiment [3]; 5.85% in experiment [4]; 6.65% in experiment [5]; 12.5% in experiment [6].

As for `CC(=O)[C@H]1CC[C@@H]2[C@]1(C)CC=C1[C@]23C=C[C@]2(C[C@@H](O)CC[C@]12C)C(C(=O)O)C3C(=O)O` (stereo not given in full), the growth inhibition was 2.35% in experiment [1]; -18% in experiment [2]; -39.7% in experiment [3]; 4.2% in experiment [4]; -13.1% in experiment [5]; 7.25% in experiment [6].

For the compound `C[Si](C)(CNCCN)O[Si](C)(C)CNCCN`, the growth inhibition in experiment [1] was 6.3%; in experiment [2], -18.8%; in experiment [3], -3.3%; in experiment [4], 13.1%; in experiment [5], 5.9%; in experiment [6], 13.3%.

As to `CC1(C)[C@H](C(=O)O)N2C(=O)[C@@H](NC(=O)C(c3ccccc3)c3ccccc3)[C@H]2S1=O` (stereo not given in full), the growth inhibition was -53.5% in experiment [1]; -8.25% in experiment [2]; -10.4% in experiment [3]; 3.65% in experiment [4]; -3.9% in experiment [5]; 4.85% in experiment [6].

`Nc1cccc2c1C(=O)c1c(N)cccc1C2=O`: the growth inhibition is 99.3% (active) in experiment [1]; 99.4% (active) in experiment [2]; 94.7% (active) in experiment [3]; 98.7% (active) in experiment [4]; 99.2% (active) in experiment [5]; 99.1% (active) in experiment [6].

Regarding `S=C1NC(/C=C/c2ccccc2)Nc2ccccc21` (stereo not given), the growth inhibition in experiment [1] is 62.2%; in experiment [2], 79.1% (active); in experiment [3] it was 73% (active); in experiment [4], 81.8% (active); in experiment [5], 27.6%; in experiment [6], 88.2% (active).
